Data reported in ChEMBL document CHEMBL5308504, “Tm Shift (DSF) assay results for EUbOPEN Chemogenomics Library” (2023).

What was measured:
Details in all cases: Compound concentration 20.0 uM, Protein concentration 2.0 uM, Result type QC Liability
[1] = target: Tyrosine-protein kinase ABL1 (Homo sapiens) (UniProt P00519)
[2] = target: Cyclin-dependent kinase 2 (Homo sapiens) (UniProt P24941)
[3] = target: Casein kinase I isoform delta (Homo sapiens) (UniProt P48730)
[4] = target: Glycogen synthase kinase-3 beta (Homo sapiens) (UniProt P49841)
Sequence of Glycogen synthase kinase-3 beta (Homo sapiens) (P49841 whole entry, looked up): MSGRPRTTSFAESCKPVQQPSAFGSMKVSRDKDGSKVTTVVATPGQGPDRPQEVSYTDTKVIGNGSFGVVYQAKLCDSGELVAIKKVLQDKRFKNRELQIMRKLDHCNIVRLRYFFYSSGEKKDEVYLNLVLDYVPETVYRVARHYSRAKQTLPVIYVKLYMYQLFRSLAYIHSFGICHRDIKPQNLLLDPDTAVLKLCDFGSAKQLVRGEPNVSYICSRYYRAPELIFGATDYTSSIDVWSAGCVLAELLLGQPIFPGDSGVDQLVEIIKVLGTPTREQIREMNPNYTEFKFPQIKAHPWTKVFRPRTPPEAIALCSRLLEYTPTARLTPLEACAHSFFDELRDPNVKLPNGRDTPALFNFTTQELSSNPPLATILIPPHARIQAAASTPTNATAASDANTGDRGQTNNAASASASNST

[5] = target: Mitogen-activated protein kinase 1 (Homo sapiens) (UniProt P28482)
Sequence of Mitogen-activated protein kinase 1 (Homo sapiens) (P28482 whole entry): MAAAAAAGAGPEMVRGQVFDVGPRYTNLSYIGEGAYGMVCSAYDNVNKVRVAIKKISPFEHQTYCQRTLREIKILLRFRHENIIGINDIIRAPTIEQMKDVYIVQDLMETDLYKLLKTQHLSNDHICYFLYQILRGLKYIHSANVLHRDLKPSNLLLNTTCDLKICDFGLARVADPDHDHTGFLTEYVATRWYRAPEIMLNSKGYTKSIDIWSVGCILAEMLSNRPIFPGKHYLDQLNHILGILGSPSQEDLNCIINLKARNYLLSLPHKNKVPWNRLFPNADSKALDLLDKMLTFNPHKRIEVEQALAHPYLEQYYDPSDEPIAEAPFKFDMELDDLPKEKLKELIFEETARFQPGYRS

[6] = target: T1, Aurora kinase A (Homo sapiens) (UniProt O14965)
T1 sequence (whole entry): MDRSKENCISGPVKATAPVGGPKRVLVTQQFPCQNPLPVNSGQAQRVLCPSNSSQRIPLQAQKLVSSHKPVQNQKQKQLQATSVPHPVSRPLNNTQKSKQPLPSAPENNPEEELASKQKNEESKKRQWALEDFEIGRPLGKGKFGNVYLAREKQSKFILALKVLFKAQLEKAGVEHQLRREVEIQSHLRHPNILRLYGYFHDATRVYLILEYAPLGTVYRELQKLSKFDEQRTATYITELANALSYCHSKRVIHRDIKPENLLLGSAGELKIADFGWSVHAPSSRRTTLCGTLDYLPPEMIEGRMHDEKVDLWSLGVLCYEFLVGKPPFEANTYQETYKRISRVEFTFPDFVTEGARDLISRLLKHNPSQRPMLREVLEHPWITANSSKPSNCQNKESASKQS

Sequence of Casein kinase I isoform delta (Homo sapiens) (P48730 whole entry, looked up, canonical isoform): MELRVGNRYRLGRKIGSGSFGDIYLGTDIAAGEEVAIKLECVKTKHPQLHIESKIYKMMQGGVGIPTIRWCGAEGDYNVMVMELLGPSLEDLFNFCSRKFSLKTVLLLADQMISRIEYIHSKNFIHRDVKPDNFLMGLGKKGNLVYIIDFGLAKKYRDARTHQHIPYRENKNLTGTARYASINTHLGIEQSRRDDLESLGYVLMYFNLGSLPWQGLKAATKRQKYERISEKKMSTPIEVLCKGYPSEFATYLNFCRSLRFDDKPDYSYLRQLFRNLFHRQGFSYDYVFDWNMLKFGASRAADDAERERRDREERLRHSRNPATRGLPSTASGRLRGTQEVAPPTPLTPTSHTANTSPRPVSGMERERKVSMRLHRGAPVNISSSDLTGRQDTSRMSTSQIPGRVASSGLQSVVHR
Sequence of Tyrosine-protein kinase ABL1 (Homo sapiens) (P00519 whole entry): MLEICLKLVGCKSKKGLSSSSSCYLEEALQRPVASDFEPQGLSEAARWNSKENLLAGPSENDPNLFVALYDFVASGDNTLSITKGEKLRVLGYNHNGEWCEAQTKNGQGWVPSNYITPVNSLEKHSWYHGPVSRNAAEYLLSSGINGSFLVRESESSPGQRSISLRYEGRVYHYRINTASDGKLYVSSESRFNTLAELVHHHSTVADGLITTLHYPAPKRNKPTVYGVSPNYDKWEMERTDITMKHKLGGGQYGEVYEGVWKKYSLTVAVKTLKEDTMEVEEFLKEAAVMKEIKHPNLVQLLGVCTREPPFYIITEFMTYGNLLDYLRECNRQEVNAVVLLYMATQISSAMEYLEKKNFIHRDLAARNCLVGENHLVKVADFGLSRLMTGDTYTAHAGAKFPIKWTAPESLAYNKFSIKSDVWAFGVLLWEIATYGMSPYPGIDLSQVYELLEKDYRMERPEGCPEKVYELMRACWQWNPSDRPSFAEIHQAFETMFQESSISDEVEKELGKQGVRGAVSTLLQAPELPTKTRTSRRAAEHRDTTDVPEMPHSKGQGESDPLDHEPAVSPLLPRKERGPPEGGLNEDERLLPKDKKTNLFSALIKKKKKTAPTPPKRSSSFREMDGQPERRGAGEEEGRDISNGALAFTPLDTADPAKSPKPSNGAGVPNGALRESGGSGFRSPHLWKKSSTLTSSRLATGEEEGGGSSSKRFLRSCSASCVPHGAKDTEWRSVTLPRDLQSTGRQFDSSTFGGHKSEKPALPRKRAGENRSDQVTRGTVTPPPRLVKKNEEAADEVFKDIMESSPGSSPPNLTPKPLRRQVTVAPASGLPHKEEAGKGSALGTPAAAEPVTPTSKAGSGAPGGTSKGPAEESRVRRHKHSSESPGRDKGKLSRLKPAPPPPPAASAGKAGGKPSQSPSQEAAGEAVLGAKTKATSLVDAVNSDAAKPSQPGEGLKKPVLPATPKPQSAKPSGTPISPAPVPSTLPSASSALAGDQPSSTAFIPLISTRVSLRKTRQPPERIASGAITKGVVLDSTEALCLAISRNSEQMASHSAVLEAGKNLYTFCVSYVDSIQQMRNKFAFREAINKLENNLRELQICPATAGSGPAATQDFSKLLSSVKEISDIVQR

| SMILES | ΔTm [1] [°C] | ΔTm [2] [°C] | ΔTm [3] [°C] | ΔTm [4] [°C] | ΔTm [5] [°C] | ΔTm [6] [°C] |
| --- | --- | --- | --- | --- | --- | --- |
| CNC(=O)c1cc(C(=O)N[C@H]2[C@@H]3COC[C@@H]32)cc2c1O[C@H](CF)[C@H]2c1ccccc1 | 0.27 | 0.34 | 0.02 | -0.78 | 0.3 | 0.31 |
| CC(C)(C)c1cc(NC(=O)c2csc(Nc3ccccn3)n2)no1 | 1.84 | 0.49 | 0.84 | 0.22 | 0.57 | 1.27 |
| COc1ccc(-c2csc(NC(=O)[C@H]3CCCCN3S(=O)(=O)c3ccc(C)cc3)n2)cc1 | 0.82 | 0.77 | 2.05 | 9.29 | -0.89 | 0.39 |
| N=C(N)NCCC[C@@H](NC(=O)C(c1ccccc1)c1ccccc1)C(=O)NCc1ccc(CNC(N)=O)cc1 | 0.37 | 0.62 | 0.21 | -0.25 | 0.26 | 0.1 |
| CCCCCNC(=O)N1CCC(CN(Cc2ccc(Cl)cc2)Cc2ccc([N+](=O)[O-])s2)C1 (stereo unspecified) | 0.03 | 0.81 | 0.7 | -1.49 | 0.03 | -0.9 |
| CSc1ccc(C[C@@H](C)C(=O)O)cc1Nc1nc(N2CC[C@H](N(C)C)C2)cc(C(F)F)c1C#N | 0.42 | 0.56 | 0.3 | 0.05 | 0.24 | 0.19 |
| Cc1cc(SCc2sc(-c3ccc(C(F)(F)F)cc3)nc2C)ccc1OCC(=O)O | 0 | 0.3 | 1.18 | -1.11 | 0.57 | -2.58 |
| Cc1ccc(NC(=O)c2ccc(CN3CC[C@H](N(C)C)C3)c(C(F)(F)F)c2)cc1Nc1nccc(-c2cncnc2)n1 | 17.6 | 0.7 | 0.73 | 0.08 | 0.9 | 0.26 |
| O=C(CCSCc1ccco1)NNC(=O)N1Cc2ccccc2Oc2ccc(Cl)cc21 | 0.44 | 0.06 | -8.4 | -9.34 | 0.1 | 1.12 |
| COc1cc(C)c(S(=O)(=O)N(C)CCC(=O)N[C@H]2CC[C@@H](N3CCC4CN(C)CC4C3)CC2)c(C)c1 (stereo partly specified) | 0.38 | -0.04 | 0.64 | 0.15 | 0.83 | -0.36 |
| Cc1nn(-c2nc3ccc(Cl)c(Cl)c3[nH]2)c(O)c1C1OC(=O)c2ccccc21 (stereo unspecified) | -0.04 | 2.69 | -0.14 | 0.53 | 0.2 | 0.71 |
| CCOC(=O)CS(=O)(=O)c1ccc([C@@H](CO)NC(=O)c2cc3c(Cl)c(Cl)c(C)cc3n2C)cc1 | -1.39 | 0.21 | 1.93 | -1.8 | 0.66 | -4.67 |
| CS(=O)(=O)CCNCc1ccc(-c2ccc3ncnc(Nc4ccc(OCc5cccc(F)c5)c(Cl)c4)c3c2)o1 | 0.09 | 0.9 | 0.12 | -0.86 | 0.56 | -0.38 |
| CCCNc1ccc2ncc(-c3ccncc3)n2n1 | 5.22 | 4.76 | 5.6 | 4.07 | 1.16 | 6.52 |
| O=C(O)C[C@H]1CC[C@H](c2ccc(NC(=O)c3nnc(Nc4ccc(F)c(F)c4)o3)cc2)CC1 | -0.04 | 0.24 | -0.9 | -0.67 | -2.59 | 0.92 |
| CNc1ncc2cc(-c3ccc(-c4cccc(C)n4)cc3Cl)c(=O)n(C[C@H]3OC[C@H](N)CO3)c2n1 | 5.88 | 1.85 | 1.07 | 0.45 | -0.4 | 8.51 |
| Cc1cc2c(-c3ccco3)cnc(N[C@@H]3CCN(C)C[C@H]3C(=O)NC3CCCCC3)c2[nH]c1=O | 0.07 | 0.91 | -0.09 | -0.51 | 0.54 | 0.79 |
| COc1cc2c(cc1CC=C(C)C)C(=O)C[C@@H](c1ccc(O)cc1)O2 | 0.53 | 1.21 | 1.23 | -0.03 | 0.34 | -1.38 |
| CCCCNc1ncc2c(-c3ccc(CN4CCN(C)CC4)cc3)cn([C@H]3CC[C@H](O)CC3)c2n1 | 11.7 | 5.95 | 2.72 | 4.8 | 0.43 | 13.5 |
| Cc1n[nH]c2ncc(C(=O)N3CCC[C@H]3c3ccc(Cl)cc3)cc12 | 0.42 | 0.82 | 0.12 | 7.82 | 0.69 | 0.03 |
| CCO[C@@H](Cc1ccc(OCCc2ccc(OS(C)(=O)=O)cc2)cc1)C(=O)O | 0.03 | 0.41 | -0.31 | -0.58 | 0.21 | 0.09 |
| CC(=O)c1c(C)c2cnc(Nc3ccc(N4CCN(CCOCCOCCOCCNC(=O)COc5cccc6c5C(=O)N(C5CCC(=O)NC5=O)C6=O)CC4)cn3)nc2n(C2CCCC2)c1=O (stereo unspecified) | -0.65 | -0.26 | 1.49 | 1.18 | -1.16 | 0.61 |
| C/C(=C\C(=O)Nc1ccccc1C(=O)O)c1ccc2ccccc2c1 | -0.72 | -0.23 | 0.09 | 0 | 0.8 | 1.85 |
| Cc1nn(C)c(COc2ccc(N3CCN(S(=O)(=O)N(C)C)CC3)cc2)c1-c1cccc2c(CCCOc3cccc4ccccc34)c(C(=O)O)n(CCN3CCOCC3)c12 | 0.04 | 0.39 | -0.73 | 0 | -0.31 | 0.6 |
| CN(C)C(=O)Cn1cc(-c2nc(C3(c4ccc(-c5cnc(N)nc5)cc4)CC3)no2)cn1 | 0.7 | 0.53 | 0.13 | -0.37 | 0.16 | 1.51 |
| Cn1cnc(Cn2ccc3ccc(CNCc4[nH]c5ccccc5c4[C@@H]4NC(=O)c5ccc(O)cc54)cc32)c1 | 0.7 | 0.07 | 0.29 | -0.16 | 0.02 | 0.7 |
